CASP6 VEID inh: human caspase-6 inhibitors, primary screen, biochemical, VEID-R110 fluorescence, single point, set 2. 350,000 compounds, 0.53% hits. purified caspase-6, Z-VEID-R110 cleavage fluorescence. inhibition, % at 12.5 µM. P55212. AID 686996, 2013;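 active means mean inhibition across replicates at least about 35%, with every replicate also reaching that limit, limit read from the data; inconclusive means only one of the two criteria met; inactive means neither criterion met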;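 further: 0% = median of neutral control wells and 100% = no fluorescence left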
Target sequence (P55212 24-179 limits assumed): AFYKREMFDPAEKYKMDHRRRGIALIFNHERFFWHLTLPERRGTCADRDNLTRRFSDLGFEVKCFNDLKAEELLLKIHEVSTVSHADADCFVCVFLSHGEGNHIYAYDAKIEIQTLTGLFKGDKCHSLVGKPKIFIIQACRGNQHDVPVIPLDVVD
Target sequence (P55212 194-293 limits assumed): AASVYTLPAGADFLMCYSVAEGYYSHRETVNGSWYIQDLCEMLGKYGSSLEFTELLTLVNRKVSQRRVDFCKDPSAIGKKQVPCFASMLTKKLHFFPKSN
SIRT5 block: SIRT5 desuccinylase inhibitors, primary screen, biochemical, fluorescence imaging, single point, set 5; inhibition, % at 15 µM; Purified SirT5, succinyl-peptide AMC, trypsin-coupled fluorescence; 330,000 compounds, 1.1% hits; in the data active means inhibition above about 15%; inconclusive means no clear call, values can overlap the other calls
NSD2 HMT inh: NSD2 histone methyltransferase inhibitors, primary screen, biochemical, AlphaScreen, single concentration, set 2 | NSD2 peptide methylation, 120 min | inhibition, % at 12.5 µM | 310,000 compounds, 0.54% hits | AID 743445, 2014; in the data active means inhibition above about 50%
UBC9 SUMO inh: inhibitors of in vitro SUMOylation cascade, primary screen, biochemical, HTRF, uHTS; SUMO-conjugating enzyme UBC9 (Homo sapiens), P63279; HTRF SUMOylation assay, SAE1/SAE2 + UBC9; inhibition, % at 35 µM; 290,000 compounds, 0.36% hits; in the data active means inhibition above about 50%, passing the limit was not always enough; inconclusive means no clear call, values can overlap the other calls
Target sequence (P63279 whole entry, looked up): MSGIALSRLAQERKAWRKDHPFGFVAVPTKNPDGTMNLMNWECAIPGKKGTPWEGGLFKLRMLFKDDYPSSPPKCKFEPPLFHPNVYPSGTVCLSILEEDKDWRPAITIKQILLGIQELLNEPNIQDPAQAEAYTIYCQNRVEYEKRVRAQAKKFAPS
Numbers without * were called inactive; ? = inconclusive; nt = no result shown; ! = a repeat was not active. This is a sample that favours compounds with a hit; in the whole collection about 1.6% have one here.

SMILES | CASP6 VEID inh | SIRT5 block | NSD2 HMT inh | UBC9 SUMO inh
C[C@@H]1CN([C@H](C)CO)S(=O)(=O)c2ccc(C3=CCCCC3)cc2O[C@H]1CN(C)C(=O)Nc1ccc2c(c1)OCO2 | 0 | 20* | nt | nt
COc1ccc(S(=O)(=O)N(C)C[C@@H]2OCCCC[C@H](C)Oc3ccc(NS(=O)(=O)c4ccc(C)cc4)cc3C(=O)N([C@H](C)CO)C[C@H]2C)cc1 | 0 | 22* | nt | nt
COc1cc(NC(=O)c2cccnc2)c(Cl)cc1NC(=O)c1ccc(Cl)cc1 | -1 | nt | 0 | 32
C[C@H]1CCCCO[C@@H](CN(C)Cc2ccccc2)[C@@H](C)CN([C@@H](C)CO)C(=O)c2cc(NS(=O)(=O)c3cccs3)ccc2O1 | 3 | -3 | nt | nt
C[C@@H]1CN([C@H](C)CO)C(=O)c2cc(NS(=O)(=O)c3ccc(Cl)cc3)ccc2O[C@@H](C)CCCCO[C@@H]1CN(C)C(=O)c1ccncc1 | 0 | 0 | nt | nt
C[C@@H]1CN([C@@H](C)CO)C(=O)Cc2cc(N(C)C)ccc2O[C@H]1CN(C)C | -16 | -11 | nt | nt
CC(C)NC(=O)Nc1ccc2c(c1)C(=O)N([C@@H](C)CO)C[C@H](C)[C@@H](CN(C)S(=O)(=O)c1ccc(F)cc1)OCCCC[C@H](C)O2 | -1 | -6 | nt | nt
COc1cccc(NC(=O)N2CC(=O)N3[C@H](CO)[C@H](c4ccc(C#CCC5CCCC5)cc4)[C@H]3C2)c1 | 1 | 22* | nt | nt
O=S(=O)(c1ccc(F)cc1)N1CCCCN2[C@H](CO)[C@@H](c3ccc(C#CC4CCCC4)cc3)[C@@H]2C1 | 1 | 18* | nt | nt
CN(C)/C=N/c1nc2nccc(-c3ccccn3)n2n1 | 3 | -1 | -2 | ?
CC1(C)CN(c2ccccc2)N(C(=O)c2ccc(F)cc2)C1=O | 1 | 24* | 3 | -5
COc1ccc(-c2cnc3c(c2)C(=O)N([C@H](C)CO)C[C@H](C)[C@@H](CN(C)Cc2cccnc2)O3)cc1 | -1 | -1 | nt | nt
CC(C)(C)c1ccc(S(=O)(=O)/N=C2\C=C(NS(=O)(=O)c3ccccc3)C(=O)c3ccccc32)cc1 | 50* | 10 | 108* | 33
C[C@H](CO)N1C[C@H](C)[C@@H](CN(C)Cc2ccccc2)Oc2c(cccc2N(C)C)C1=O | 2 | 1 | nt | nt
CCCC#Cc1ccc2c(c1)O[C@H](CN(C)CC1CCOCC1)[C@H](C)CN([C@@H](C)CO)S2(=O)=O | -3 | 7 | nt | nt
O=C(c1cccc([N+](=O)[O-])c1)c1cc2ccccc2o1 | -3 | 32* | 1 | 27
CN(C)CC(=O)N1[C@@H]2c3ccc(C4=CCCC4)c(=O)n3C[C@H]1[C@H](CO)[C@H]2C(=O)NCC1CCCCC1 | -3 | -11 | nt | nt
C[C@@H]1CN([C@H](C)CO)C(=O)CCCn2nncc2CO[C@H]1CN(C)Cc1cccnc1 | -9 | 17*! | nt | nt
O=C(CNC(=O)c1cccc(F)c1)OCC(=O)N1CCCCC1 | nt | nt | -1 | 2
Oc1ccc(Br)cc1CNc1cccc2cccnc12 | 3 | -2 | 13 | 76
CC[n+]1c(/C=C/Nc2ccccc2)oc2ccc(OC)cc21 | 5 | -4 | -4 | 18
Oc1c(Cl)cc(Cl)cc1Sc1cc(Cl)cc(Cl)c1O | nt | nt | nt | 92*
CC(=O)NC1C(=O)N(CCc2ccccc2)c2ccc(Br)cc21 (stereo unspecified) | 0 | 1 | -3 | 2
C[C@H]1CN([C@@H](C)CO)C(=O)Cc2cc(NC(=O)C3CCCCC3)ccc2O[C@H]1CN(C)CC1CC1 | -6 | 0 | nt | nt
O=C(Oc1ccc[nH]c1=O)c1cccc(Cl)c1 | 7 | -2 | -4 | 100*
SMILES | CASP6 VEID inh | SIRT5 block | NSD2 HMT inh | UBC9 SUMO inh
COc1ccc(CN(C)C[C@H]2Oc3c(NC(=O)Nc4ccc(F)cc4)cccc3C(=O)N([C@@H](C)CO)C[C@@H]2C)cc1 | 0 | 30* | nt | nt
O=C(O)c1cc(O)c2c(c1)[C@@H]([C@H]1c3cc(C(=O)O)cc(O)c3C(=O)c3c(O[C@@H]4O[C@H](CO)[C@@H](O)[C@H](O)[C@H]4O)cccc31)c1cccc(OC3O[C@H](CO)[C@@H](O)[C@H](O)[C@H]3O)c1C2=O (stereo partly specified) | 91* | 4 | nt | nt
Cc1ccc(C(=O)OC(C)CN2CCN(C)CC2)cc1 (stereo unspecified) | 0 | 22* | -4 | 18
CN(C)C(=O)C[C@@H]1C=C[C@@H](NC(=O)C2CC2)[C@@H](CO)O1 | 1 | -4 | nt | nt
O=C(COC(=O)c1ccc([N+](=O)[O-])o1)Nc1ccc(Br)cc1F | 38* | 8 | 3 | nt
CCCCCCCCN1C(=O)[C@H](CC(=O)NCC2CCCCC2)C[C@@]2(C(=O)OC)CCCCC=C12 | -2 | 16* | nt | nt
Cc1ccc(NC(=O)c2ccc3c(c2)CCN3S(C)(=O)=O)cc1 | -1 | 20* | -3 | nt
O=S(=O)(O)c1cccc2cccc(Nc3ccccc3)c12 | 56* | 57* | 36 | nt
COC(=O)c1ccc(OC(=O)/C=C/c2ccco2)cc1 | 36* | -3 | 5 | -8
C[C@H]1CN([C@@H](C)CO)C(=O)c2cc(-c3cccc(C#N)c3)cnc2O[C@@H]1CN(C)Cc1ccncc1 | -1 | -4 | nt | nt
CCCC(=O)Nc1ccc(NCc2ccc(C)s2)cc1 | -3 | -7 | -2 | -8
COc1ccccc1N(CC(=O)NCCSCc1ccccc1Cl)S(C)(=O)=O | 39* | -6 | 2 | 14
CN(C)/C=N/c1nc2nccc(-c3cccnc3)n2n1 | 1 | -10 | -7 | 65*
CN(C)c1cccc2c1c(NS(=O)(=O)c1cn(C)cn1)nn2C | 52* | 4 | 78* | 39
CCS(=O)(=O)N1CCC2(CC1)CN(CC1CCOCC1)[C@H](CO)c1c2c2ccc(OC)cc2n1C | -3 | 0 | nt | nt
CCOC(=O)C1=C(COC(=O)/C=C/c2ccc(OC)cc2)NC(=O)NC1C (stereo unspecified) | 0 | 0 | -1 | nt
C/C(=N\Nc1cccc([N+](=O)[O-])c1)c1cc2ccccc2o1 | 0 | -5 | 8 | -5
C[C@H]1CN([C@@H](C)CO)C(=O)c2c(c3ccccc3n2C)-c2ccccc2CO[C@H]1CN(C)Cc1cccc2c1OCCCO2 | -1 | 21* | nt | nt
CCOC(=O)c1c(C)c(C(=O)NCc2ccccc2OC)c(C)n1C | 0 | 1 | 0 | 19
CCOc1ccc(Cc2c(C)[nH]c3ccc(C(=O)O)cc3c2=S)cc1 | 17 | 29* | 32 | 15
O=C(C[C@H]1CC[C@@H](NS(=O)(=O)c2ccccc2)[C@@H](CO)O1)N1CCC(Cc2ccccc2)CC1 | 1 | -8 | nt | nt
CCOC(=O)N1CCN(C(=O)Cn2nc(C)n3nc(-c4ccc(OC)cc4)cc3c2=O)CC1 | 38* | -3 | 2 | 14
C[C@@H]1CN([C@@H](C)CO)C(=O)Cc2cc(NS(=O)(=O)c3ccc(F)cc3)ccc2O[C@H]1CN(C)C(=O)NC1CCCCC1 | 0 | 1 | nt | nt

Screening data: PubChem BioAssay, several laboratories
